Source: PubChem BioAssay AID1159580 (chemical genetic matrix, 2015)
Where “and” joins values, the source holds several entries; their conditions need not be identical. Identical values can stand only once. About 2,000 (36%) of roughly 5,500 compounds were called active. About 18% were inconclusive and are not listed. Cut-off read from the data, not from the text of the source: active = normalized growth mostly below about 0.91 (no sharp cut-off); inconclusive = no clear call, values can overlap the other calls; inactive = mostly above about 0.92. The list shows a part of the results.

Test: chemical genetic growth profiling, strain panel (AID 1159580);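 note: tested at 20 µM; growth read once vehicle control cultures reached saturation at 30 °C; 1 = growth at the plate median or of vehicle wells; lower values mean less growth of the strain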
Details: S. cerevisiae deletion strains, growth OD

Measured: normalized growth

Cn1c(=O)[nH]c(=O)c2[nH]cnc21
inactive: locus YAL013W, strain DEP1, hits give low values 0.993 | locus YAL021C, strain ccr4, hits give low values 0.997 | locus YAL026C, strain drs2, hits give low values 0.989 | locus YAL030W, strain snc1, hits give low values 0.995 | locus YBL061C, strain skt5, hits give low values 1.01 | locus YBR009C, strain hhf1, hits give low values 0.999 | locus YBR021W, strain FUR4, hits give low values 0.991 | locus YBR023C, strain chs3, hits give low values 0.985 | locus YBR171W, strain sec66, hits give low values 0.982 | locus YBR229C, strain ROT2, hits give low values 0.987 | locus YBR231C, strain swc5, hits give low values 0.993 | locus YBR279W, strain paf1, hits give low values 0.988 | locus YCL011C, strain gbp2, hits give low values 1 | locus YCL016C, strain dcc1, hits give low values 0.987 | locus YCL029C, strain bik1, hits give low values 0.971 | locus YCL061C, strain MRC1, hits give low values 0.981 | locus YCL069W, strain vba3, hits give low values 0.999 | locus YCR088W, strain abp1, hits give low values 0.988 | locus YDL005C, strain med2, hits give low values 0.966 | locus YDL035C, strain GPR1, hits give low values 1 | locus YDL040C, strain nat1, hits give low values 0.99 | locus YDL074C, strain BRE1, hits give low values 1.01 | locus YDL101C, strain DUN1, hits give low values 0.984 | locus YDL134C, strain PPH21, hits give low values 0.999 | locus YDL185W, strain tfp1, hits give low values 0.955 | locus YDL192W, strain arf1, hits give low values 0.981 | locus YDR001C, strain nth1, hits give low values 0.996 | locus YDR069C, strain doa4, hits give low values 0.971 | locus YDR101C, strain arx1, hits give low values 0.981 | locus YDR137W, strain rgp1, hits give low values 0.979 | locus YDR150W, strain NUM1, hits give low values 0.994 | locus YDR159W, strain sac3, hits give low values 0.956 | locus YDR162C, strain NBP2, hits give low values 0.988 | locus YDR195W, strain ref2 1 | locus YDR297W, strain sur2, hits give low values 1 | locus YDR318W, strain mcm21, hits give low values 0.98 | locus YDR334W, strain swr1, hits give low values 1.01 | locus YDR335W, strain msn5, hits give low values 0.997 | locus YDR388W, hits give low values 0.966 | locus YDR392W, strain spt3, hits give low values 0.941 | locus YDR502C, strain sam2, hits give low values 0.982 | locus YEL003W, strain gim4, hits give low values 1 | locus YEL037C, strain rad23, hits give low values 1 | locus YEL061C, strain CIN8 (second series), hits give low values 0.999 | locus YEL061C, strain CIN8, hits give low values 0.994 | locus YER015W, strain faa2, hits give low values 0.996 | locus YER016W, strain bim1, hits give low values 1.01 | locus YER110C, hits give low values 0.969 | locus YER111C, strain swi4, hits give low values 1 | locus YER155C, strain BEM2 (second series), hits give low values 0.981 | locus YER155C, strain BEM2, hits give low values 0.989 | locus YER167W, strain BCK2, hits give low values 0.975 | locus YFR010W, strain ubp6, hits give low values 1 | locus YGL078C, strain dbp3, hits give low values 0.969 | locus YGL086W, strain mad1, hits give low values 0.977 | locus YGL167C, strain pmr1, hits give low values 1 | locus YGL173C, strain kem1, hits give low values 0.991 | locus YGL227W, strain vid30, hits give low values 0.999 | locus YGL240W, strain doc1, hits give low values 0.969 | locus YGL248W, strain PDE1, hits give low values 0.983 | locus YGL253W, strain hxk2, hits give low values 0.975 | locus YGR078C, strain PAC10, hits give low values 0.996 | locus YGR135W, strain pre9, hits give low values 0.977 | locus YGR229C, strain SMI1, hits give low values 0.993 | locus YGR252W, strain gcn5, hits give low values 1.06 | locus YHR013C, strain ard1, hits give low values 0.975 | locus YHR027C, strain rpn1, hits give low values 0.983 | locus YHR030C, strain SLT2, hits give low values 0.981 and 0.987 | locus YHR079C, strain IRE1 (second series), hits give low values 0.97 | locus YHR079C, strain IRE1, hits give low values 0.984 | locus YHR094C, strain hxt1, hits give low values 0.977 | locus YHR129C, strain ARP1, hits give low values 0.994 | locus YHR142W, strain chs7, hits give low values 1 | locus YHR200W, strain rpn10, hits give low values 0.968 | locus YIL066C, strain RNR3, hits give low values 0.988 | locus YIL073C, strain SPO22, hits give low values 0.935 | locus YIL125W, strain kgd1, hits give low values 0.971 | locus YIR030C, strain dcg1, hits give low values 0.967 | locus YJL092W, strain hpr5, hits give low values 0.996 | locus YJL095W, strain BCK1 (second series), hits give low values 0.999 | locus YJL095W, strain BCK1, hits give low values 0.977 and 0.976 | locus YJL115W, strain asf1, hits give low values 0.973 | locus YJL129C, strain trk1, hits give low values 0.968 | locus YJL134W, strain LCB3, hits give low values 0.987 | locus YJL154C, strain vps35, hits give low values 0.998 | locus YJL164C, strain tpk1, hits give low values 1.01 | locus YJL166W, strain qcr8, hits give low values 1 | locus YJL168C, strain set2, hits give low values 0.973 | locus YJL187C, strain SWE1 (second series), hits give low values 0.987 | locus YJR043C, strain POL32, hits give low values 1 | locus YJR066W, strain TOR1, hits give low values 0.911
